Screening data: PubChem, National Center for Advancing Translational Sciences (NCATS)
Pol beta inh: inhibitors of human DNA polymerase beta | P06746 | Pol beta primer extension/strand displacement, fluorescence kinetic | Potency, µM (doses to about 114 µM), without a hit: top-dose activity change, negative = inhibition, hits mostly inhibitors | 340,000 compounds, 1.3% hits | AID 485314; also: % is scaled to controls: 0 for no effect and ±100 for the full control effect
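Reaction started by 50 nM substrate onto compound-treated Pol beta (10 nM, 15 min preincubation, room temperature); plates read at 0 min and 10 min. Normalized concentration-effect data fitted by four-parameter Hill equation.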
WRN inhibitor: WRN helicase (human) inhibition; WRN helicase unwinding, fluorescent forked duplex, kinetic; Potency, µM (series often up to 114 µM), without a hit: at the highest dose activity change, negative = inhibition, most hits filed as inhibitors; 360,000 compounds, 0.46% hits; AID 651768; also: % is scaled to controls: 0 for no effect and ±100 for the full control effect; nearly all actives have a fitted effect of over 55% in size
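Fluorescence dequenching readout, ex 525 nm/em 598 nm, kinetic mode: forked duplex DNA (100 nM final) with adjacent fluorophore and quencher unwound by WRN (20 nM final) with 2 mM ATP. Compound preincubation 15 min, room temperature.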
POLK inh: DNA polymerase kappa (human) inhibition; Q9UBT6; purified Pol kappa, fluorescent DNA synthesis assay, 10 min; Potency, µM (titrated, usually from 107 µM), without a hit: top-dose activity, negative = inhibition, usual class: inhibitors; 400,000 compounds, 0.53% hits; AID 588579; also: % is scaled to controls: 0 for no effect and ±100 for the full control effect
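10 nM Pol kappa was preincubated with compounds for 15 min at room temperature. Reaction started with 50 nM (final) substrate. Fluorescence read kinetically at 0 and 10 min.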
Pol iota inh: inhibitors of human DNA polymerase iota; Pol iota fluorescent replication assay, 10 min; AID 588590; 390,000 compounds, 1% hits; Potency, µM (doses to about 115 µM), without a hit: top-dose activity, negative = inhibition, usual class: inhibitors
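Fluorescent replication assay read twice, at 0 min and 10 min after adding 50 nM (final) substrate. Enzyme (10 nM) and compounds were first incubated 15 min at room temperature; enzyme-free buffer wells were negative controls.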
FEN1 inh: blocks human flap endonuclease 1 | P39748 | Recombinant FEN1 flap cleavage, fluorescence, 15 min | Potency, µM (titrated, usually from 114 µM), for inactives: at the top dose activity change, negative = inhibition, actives largely listed as inhibitors | 390,000 compounds, 0.35% hits | AID 588795; also: % is scaled to controls: 0 for no effect and ±100 for the full control effect; nearly all actives have a fitted effect of over 65% in size
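Reaction started by adding substrate (50 nM final) to 10 nM enzyme after 15 min room-temperature compound preincubation. Reads at 0 and 15 min, with data normalized and fitted to a four-parameter Hill equation.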
Pol eta inh: inhibitors of human DNA polymerase eta | Q9Y253 | recombinant Pol eta, fluorescent DNA replication assay | Potency, µM (series often up to 114 µM), inactives show top-dose activity change, negative = inhibition, hits mostly inhibitors | 390,000 compounds, 1.2% hits | AID 588591; also: % is scaled to controls: 0 for no effect and ±100 for the full control effect
Target sequence (Q9Y253 whole entry, looked up): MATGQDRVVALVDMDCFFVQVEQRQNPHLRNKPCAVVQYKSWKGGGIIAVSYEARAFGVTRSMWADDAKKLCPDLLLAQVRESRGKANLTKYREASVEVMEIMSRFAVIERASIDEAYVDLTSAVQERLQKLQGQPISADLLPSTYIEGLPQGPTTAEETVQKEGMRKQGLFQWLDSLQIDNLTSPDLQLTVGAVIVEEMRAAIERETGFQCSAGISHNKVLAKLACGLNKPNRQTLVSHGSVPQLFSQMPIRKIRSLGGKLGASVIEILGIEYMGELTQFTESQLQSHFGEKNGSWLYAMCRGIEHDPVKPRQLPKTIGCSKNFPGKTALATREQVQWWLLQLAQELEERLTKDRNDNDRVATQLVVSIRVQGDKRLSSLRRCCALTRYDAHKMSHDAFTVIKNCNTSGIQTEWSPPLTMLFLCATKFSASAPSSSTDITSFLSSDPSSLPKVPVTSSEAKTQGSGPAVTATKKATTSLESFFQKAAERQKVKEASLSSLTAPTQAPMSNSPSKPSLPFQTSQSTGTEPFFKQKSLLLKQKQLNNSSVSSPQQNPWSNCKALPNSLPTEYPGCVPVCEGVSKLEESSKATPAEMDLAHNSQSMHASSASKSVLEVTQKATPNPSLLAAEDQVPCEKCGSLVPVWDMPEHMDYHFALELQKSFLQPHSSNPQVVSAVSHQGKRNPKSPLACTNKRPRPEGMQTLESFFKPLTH
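Pol eta at 10 nM preincubated with compounds 15 min at room temperature; reaction started with fluorescent substrate (50 nM final) and read kinetically at 0 and 10 min.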
An asterisk follows results filed as active; [ ] = dose if it differs, or a comment. Rows were chosen to be rich in hits. Some 2.4% of all compounds tested hit in one or more screens of this group. Calls follow the shape of the dose curve; as a rule, active = well fitted curve in the direction sought with a large enough effect; inconclusive = small, poorly fitted or top-dose-only effect, or another doubt; inactive = no such curve, though single readings can be large; an effect the other way counts as inactive or inconclusive. Potency is read from the fitted curve at half-maximal effect.

Results for CCOC(=O)Cc1cc(=O)n2[nH]c(-c3ccc(C)cc3)cc2n1 ?
Pol beta inh: 22µM*; WRN inhibitor: -17%[57.1 µM]; POLK inh: -38%; Pol iota inh: 79µM*; FEN1 inh: -5%; Pol eta inh: inconclusive

Results for O=C(O)c1ccccc1-n1cnnn1 ?
Pol beta inh: 0%; WRN inhibitor: -1%; POLK inh: -24%; Pol iota inh: -7%; FEN1 inh: 20%; Pol eta inh: 2%

Results for O=C(CSc1nc2c(c(=O)[nH]1)CN(Cc1ccc3c(c1)OCO3)CC2)Nc1cccc(Cl)c1 ?
Pol beta inh: 11%; POLK inh: 6%; Pol iota inh: 21%; FEN1 inh: -3%; Pol eta inh: inconclusive

What do the screens show for `COc1ccc(-c2c(C3C4C=CCC(C)C4C(=O)N3Cc3ccccc3)ccc3ccccc23)cc1` (configuration not stated)?
POLK inh: -2%; Pol iota inh: 13%; FEN1 inh: -6%

Results for CCOc1cccc(CNCCO)c1OCc1ccc(Cl)cc1Cl ?
Pol beta inh: 1%; WRN inhibitor: 25%; POLK inh: -8%; Pol iota inh: 14%; FEN1 inh: -23%; Pol eta inh: -16%

What do the screens show for `COC(=O)[C@H](C)[C@H](CC(C)C)NC(=O)[C@H](C)[C@H](CC(C)C)NC(=O)c1ccccn1`?
POLK inh: -8%; Pol iota inh: 12%; FEN1 inh: 1%

Results for c1ccc(CN2CCC(N3CCC(N4CCCCCC4)CC3)CC2)cc1 ?
Pol beta inh: 36%; WRN inhibitor: -18%; POLK inh: -6%; Pol iota inh: 124%; FEN1 inh: -7%; Pol eta inh: -14%

Results for CCCCN(CCCC)CCNC(=O)Cn1nc(CC)n2c(cc3sc(C)cc32)c1=O ?
Pol beta inh: 45%; POLK inh: -6%; Pol iota inh: 25µM*; FEN1 inh: -18%; Pol eta inh: -10%

How did COCCCn1c(SCC(=O)OC2CCCCC2)nnc1-c1cccs1 do in these assays?
Pol beta inh: 3%; WRN inhibitor: -9%; POLK inh: -20%; Pol iota inh: 100µM*; FEN1 inh: -3%; Pol eta inh: -12%

Results for COc1cc(/C=N/Nc2ccc(Cl)c(C(=O)O)c2)ccc1OC(=O)c1cccs1 ?
Pol beta inh: inconclusive; WRN inhibitor: 0%[11.6 µM]; POLK inh: -12%; Pol iota inh: 80%; FEN1 inh: -1%; Pol eta inh: 79µM*

Results for O=C(O)c1ccc(/C=C2\SC(=S)N(NC(=O)c3ccccc3)C2=O)cc1 ?
Pol beta inh: inconclusive; WRN inhibitor: -12%; POLK inh: inconclusive; Pol iota inh: inconclusive; FEN1 inh: -3%; Pol eta inh: -15%

Results for Nc1nccnc1C(=O)OCC(=O)NCCc1ccc(S(N)(=O)=O)cc1 ?
WRN inhibitor: -3%[11.6 µM]; POLK inh: -21%; Pol iota inh: 22µM*; FEN1 inh: -3%; Pol eta inh: inconclusive

What do the screens show for `O=C(Nc1cnn(Cc2ccc(F)cc2)c1)C(c1ccccc1)c1ccccc1`?
Pol beta inh: 4%; WRN inhibitor: -8%; POLK inh: -5%; Pol iota inh: 79µM*; FEN1 inh: -1%; Pol eta inh: -9%

What do the screens show for `Cn1c(CNC(=O)CSc2nc(-c3cccc(Cl)c3)nc3cc(=O)[nH]n23)nc2ccccc21`?
Pol beta inh: inconclusive; POLK inh: -28%; Pol iota inh: inconclusive; FEN1 inh: 6%; Pol eta inh: -11%

Results for O=C(O)c1ccc(N/N=C/c2ccc(-c3cccc(Cl)c3)o2)cc1 ?
Pol beta inh: inconclusive; WRN inhibitor: -18%; POLK inh: -23%; Pol iota inh: inconclusive; FEN1 inh: inconclusive; Pol eta inh: 79µM*

Results for CC1CN(C(=O)Nc2ccc(C(=O)NCc3cccc(F)c3)cc2)c2ccccc2S1 (configuration not stated) ?
Pol beta inh: -11%; POLK inh: -9%; Pol iota inh: 19%; FEN1 inh: 0%; Pol eta inh: -13%

Results for O=C(O)CC1CCC(=C(Cl)Cl)C1 (configuration not stated) ?
Pol beta inh: inconclusive; WRN inhibitor: -19%; POLK inh: -16%; Pol iota inh: inconclusive; FEN1 inh: -17%; Pol eta inh: 50µM*

Results for O=S1(=O)CCOC[C@H](c2ccccc2)N1Cc1ccc(F)cc1 ?
POLK inh: -16%; Pol iota inh: 32%; FEN1 inh: inconclusive

How did COc1cc(/C=C/C(=O)c2c(O)ccc3c(C)cc(=O)oc23)ccc1O do in these assays?
Pol beta inh: 21%; WRN inhibitor: -25%; POLK inh: -6%; Pol iota inh: 13µM*; FEN1 inh: -3%; Pol eta inh: inconclusive

How did Cc1cc2[nH]c(=O)c(=O)[nH]c2cc1S(=O)(=O)N1CCN(c2cccc(Cl)c2)CC1 do in these assays?
Pol beta inh: 35µM*; WRN inhibitor: 2%[11.6 µM]; POLK inh: -18%; Pol iota inh: inconclusive; FEN1 inh: 16%; Pol eta inh: 0%

Results for CC(C)CN1CCC(=O)N(C(CSc2ccc(Br)cc2)Cc2ccccc2)CC1 (configuration not stated) ?
POLK inh: -10%; Pol iota inh: 1%; FEN1 inh: -4%

What do the screens show for `CN1CCN(C2=CC3=CC(=C(C#N)C#N)CCC3CC2)CC1` (configuration not stated)?
Pol beta inh: 0%; WRN inhibitor: -6%; POLK inh: -4%; Pol iota inh: 89µM*; FEN1 inh: -8%; Pol eta inh: -5%

What do the screens show for `O=[S+]([O-])([O-])c1ccc2c(c1)cc([S+](=O)([O-])[O-])c1nn(-c3ccc(/C=C/c4ccc(-n5nc6c([S+](=O)([O-])[O-])cc7cc([S+](=O)([O-])[O-])ccc7c6n5)cc4[S+](=O)([O-])[O-])c([S+](=O)([O-])[O-])c3)nc12`?
POLK inh: 10µM*; Pol iota inh: inconclusive; FEN1 inh: inconclusive

How did Cc1c(NC(=O)c2ccco2)cccc1-c1nc2cccnc2s1 do in these assays?
Pol beta inh: -4%; WRN inhibitor: -14%[57.1 µM]; POLK inh: -19%; Pol iota inh: inconclusive; FEN1 inh: 6%; Pol eta inh: 45µM*

Results for Cc1ccc(-c2csc(NC(=O)c3ccc(Br)cc3)c2C(=O)O)cc1 ?
Pol beta inh: 20%; WRN inhibitor: -18%; POLK inh: 1%; Pol iota inh: 24%; FEN1 inh: 11%; Pol eta inh: 50µM*

What do the screens show for `COc1cc(Cl)c(CC(=O)NO)cc1OC`?
POLK inh: 16%; Pol iota inh: 24%; FEN1 inh: -3%
